# Inconclusive results are not listed. Entries that show only a call come without a potency. Active and inactive are the calls of the source. The call rests on the fitted dose curve; in most records, active means well fitted inhibition curve with a large enough effect; inconclusive means small, poorly fitted or top-dose-only effect; inactive means flat fitted curve, though single readings scatter.
# Molecular target: Voltage-gated inwardly rectifying potassium channel KCNH2 (Homo sapiens) (UniProt Q12809)
# Test: qHTS Assay for Small Molecule Inhibitors of the Human hERG Channel Activity (AID 588834);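 further: top concentration of the series differs between compounds; lower thallium flux fluorescence means stronger hERG block; nearly all actives have a fitted effect of over 50% in size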
# Details: U2OS BacMam hERG, FluxOR thallium flux fluorescence; series mostly up to 46.1 µM
# Method in brief: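 Concentration-response qHTS measuring drop in thallium-sensitive dye signal. U2OS cells carrying BacMam hERG; compound exposure ~10 min, then stimulation buffer and 2 min read at 1 sec intervals.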
# Chain of Voltage-gated inwardly rectifying potassium channel KCNH2 (Homo sapiens) (Q12809 whole entry, looked up): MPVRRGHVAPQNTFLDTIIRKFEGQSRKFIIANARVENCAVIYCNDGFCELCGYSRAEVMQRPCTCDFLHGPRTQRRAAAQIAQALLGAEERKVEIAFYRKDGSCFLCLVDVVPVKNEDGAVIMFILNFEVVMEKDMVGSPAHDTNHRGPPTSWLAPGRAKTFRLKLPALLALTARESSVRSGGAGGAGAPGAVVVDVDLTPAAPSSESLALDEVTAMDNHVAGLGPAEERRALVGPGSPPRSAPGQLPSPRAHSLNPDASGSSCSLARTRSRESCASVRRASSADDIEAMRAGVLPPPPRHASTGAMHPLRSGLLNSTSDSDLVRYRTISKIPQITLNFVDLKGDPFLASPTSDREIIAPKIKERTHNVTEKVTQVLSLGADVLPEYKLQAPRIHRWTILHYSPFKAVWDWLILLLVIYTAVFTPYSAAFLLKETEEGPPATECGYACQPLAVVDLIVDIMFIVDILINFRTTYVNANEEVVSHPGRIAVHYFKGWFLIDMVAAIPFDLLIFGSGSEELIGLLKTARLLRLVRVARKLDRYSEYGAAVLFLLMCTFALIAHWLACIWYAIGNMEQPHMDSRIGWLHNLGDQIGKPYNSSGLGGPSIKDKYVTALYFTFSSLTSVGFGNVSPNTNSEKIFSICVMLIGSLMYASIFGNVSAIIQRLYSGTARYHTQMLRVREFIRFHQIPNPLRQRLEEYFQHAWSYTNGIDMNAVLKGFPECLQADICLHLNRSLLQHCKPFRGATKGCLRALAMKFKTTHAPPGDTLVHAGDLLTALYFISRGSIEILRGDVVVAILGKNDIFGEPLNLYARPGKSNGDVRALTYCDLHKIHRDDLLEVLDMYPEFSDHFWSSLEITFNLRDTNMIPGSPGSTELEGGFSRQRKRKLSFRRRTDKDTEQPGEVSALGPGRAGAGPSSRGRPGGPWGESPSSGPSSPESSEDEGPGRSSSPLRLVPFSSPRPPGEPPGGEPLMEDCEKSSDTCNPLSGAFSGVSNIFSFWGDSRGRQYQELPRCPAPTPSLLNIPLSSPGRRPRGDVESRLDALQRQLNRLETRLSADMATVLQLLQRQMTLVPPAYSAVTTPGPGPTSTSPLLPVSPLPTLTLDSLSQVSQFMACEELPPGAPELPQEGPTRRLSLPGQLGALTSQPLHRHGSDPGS
row,Compound,Potency
1,CCc1ccc(C(=O)C(C)CN2CCCCC2)cc1 (stereo not drawn),inactive
2,CCCCCCCCCCCCCCCC(=O)O,inactive
3,OC[C@H]1O[C@@H]2O[C@H]3[C@H](O)[C@@H](O)[C@@H](O[C@H]4[C@H](O)[C@@H](O)[C@@H](O[C@H]5[C@H](O)[C@@H](O)[C@@H](O[C@H]6[C@H](O)[C@@H](O)[C@@H](O[C@H]7[C@H](O)[C@@H](O)[C@@H](O[C@H]8[C@H](O)[C@@H](O)[C@@H](O[C@H]1[C@H](O)[C@H]2O)O[C@@H]8CO)O[C@@H]7CO)O[C@@H]6CO)O[C@@H]5CO)O[C@@H]4CO)O[C@@H]3CO,inactive
4,CCCCCCCCCCCCCCCCO,inactive
5,CCOc1ccc(NC(C)=O)cc1,inactive
6,CC1(C)OC[C@@H]2O[C@@]3(C(=O)O)OC(C)(C)O[C@H]3[C@@H]2O1,inactive
7,C=C[C@@]1(C)CC(=O)[C@]2(O)[C@@]3(C)[C@@H](O)CCC(C)(C)[C@@H]3[C@H](O)[C@H](OC(C)=O)[C@@]2(C)O1,inactive
8,CC(=C(CCOC(=O)C(C)C)SSC(CCOC(=O)C(C)C)=C(C)N(C=O)Cc1cnc(C)nc1N)N(C=O)Cc1cnc(C)nc1N,inactive
9,CCOc1ccccc1C(N)=O,inactive
10,CN(C)C(=O)Nc1ccc(Cl)c(Cl)c1,inactive
11,C#C[C@]1(O)CC[C@H]2[C@@H]3CCC4=Cc5oncc5C[C@]4(C)[C@H]3CC[C@@]21C,inactive
12,CC(C(=O)O)c1cccc(Oc2ccccc2)c1 (stereo not drawn),inactive
13,CC(C)n1c(/C=C/[C@@H](O)C[C@@H](O)CC(=O)O)c(-c2ccc(F)cc2)c2ccccc21,inactive

# Source: PubChem BioAssay (NCATS)
